Assay outcomes: PubChem, National Center for Advancing Translational Sciences (NCATS)
A selection: hits, their analogues and other compounds. The true share with any hit is near 2.3%.
Nrf2 block: blocks Nrf2 signaling. A549 ARE-Fluc reporter, luciferase luminescence, 18-24 h. Potency, µM (titrated, usually from 46 µM), for inactives: at the top dose activity change, negative = inhibition, hits mostly inhibitors. 360,000 tested, 2.1% active. AID 504444; also: % is scaled to controls: 0 for no effect and ±100 for the full control effect; nearly all actives have a fitted effect of over 60% in size
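A549 ARE_Fluc cells (5000/well, 5% FBS OPTI-MEM) pre-incubated 2 h, then treated with compounds 18-24 h at 37C/5% CO2 in concentration-response. CellTiter-Fluor viability read first; BugLite luciferase luminescence after 15 min at room temperature gives Nrf2 activity.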
Nrf2 ARE act: Nrf2 pathway activation; Potency, µM (series often up to 46.1 µM), for inactives: top-dose activation, most hits filed as activators; 410,000 tested, 0.31% active; AREc32 ARE-luciferase reporter (MCF7-derived line), luminescence, 24 h; also: % of control where 0% means no effect; nearly all actives have a fitted effect of over 65% in size
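Reporter line AREc32 (ARE-Fluc), seeded overnight in OPTI-MEM with 5% FBS; compound pin-transferred, 24 hr at 37 deg C, 5% CO2; luminescent read-out.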
A549 tox: counter-screen for Nrf2 inhibitors: cytotoxicity in A549 cells; Potency, µM (highest dose often 46 µM), inactives show top-dose activity change, negative = cytotoxicity, usual class: inhibitors; A549 ARE-Fluc cells, CellTiter-Fluor viability, 18-24 h; 390,000 tested, 0.16% active; also: % is scaled to controls: 0 for no effect and ±100 for the full control effect
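A549 ARE_Fluc cells in 5% FBS OPTI-MEM were exposed to compounds in concentration-response for 18-24 h at 37 deg C. Viability was read by CellTiter-Fluor fluorescence (Ex 405/Em 525) after 30 min, before the luciferase read.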
Rango complex inh: Rango-importin beta binding inhibition | Rango CFP/YFP FRET sensor + importin beta, 45 min | Potency, µM (highest dose often 92.2 µM), for inactives: at the highest dose inhibition of complex formation | Q14974 | 340,000 tested, 0.031% active; calls by dose curve;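 also: 0% = DMSO wells and 100% = buffer wells lacking importin beta; nearly all actives have a fitted effect of over 15% in size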
Target sequence (Q14974 whole entry, looked up): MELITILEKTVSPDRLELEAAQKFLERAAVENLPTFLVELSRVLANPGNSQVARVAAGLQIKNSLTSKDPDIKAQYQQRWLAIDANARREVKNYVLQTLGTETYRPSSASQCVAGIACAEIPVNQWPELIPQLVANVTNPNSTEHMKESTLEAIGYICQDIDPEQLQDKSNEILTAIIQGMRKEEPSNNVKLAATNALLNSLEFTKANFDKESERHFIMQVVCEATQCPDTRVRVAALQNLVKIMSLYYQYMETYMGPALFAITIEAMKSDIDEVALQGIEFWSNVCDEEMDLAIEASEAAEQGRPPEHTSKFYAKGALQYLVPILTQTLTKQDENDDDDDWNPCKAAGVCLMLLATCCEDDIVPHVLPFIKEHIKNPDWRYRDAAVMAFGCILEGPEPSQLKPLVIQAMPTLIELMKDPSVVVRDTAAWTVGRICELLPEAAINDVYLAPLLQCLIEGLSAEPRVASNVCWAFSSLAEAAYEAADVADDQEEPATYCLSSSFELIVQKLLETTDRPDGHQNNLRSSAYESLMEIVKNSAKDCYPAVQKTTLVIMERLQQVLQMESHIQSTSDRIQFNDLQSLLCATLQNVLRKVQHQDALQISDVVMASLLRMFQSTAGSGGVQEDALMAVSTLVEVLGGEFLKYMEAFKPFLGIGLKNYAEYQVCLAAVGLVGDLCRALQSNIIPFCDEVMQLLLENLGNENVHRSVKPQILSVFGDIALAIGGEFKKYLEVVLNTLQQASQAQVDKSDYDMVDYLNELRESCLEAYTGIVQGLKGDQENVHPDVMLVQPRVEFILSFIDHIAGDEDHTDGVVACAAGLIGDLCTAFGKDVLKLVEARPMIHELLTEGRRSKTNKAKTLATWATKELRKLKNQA
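FRET biosensor (snurportin 1 IBB flanked by EYFP and cerulean), 50 nM, with compound 5 min, then 0.125 microM importin beta in PBS, 1 mM DTT, 0.02% Tween-20, 0.1% BSA. CFP/YFP ratio read after 45 min at room temperature; pre-read flags interference.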
Rango release inh: inhibitors of RanGTP-induced Rango-importin beta complex dissociation; O95149+P62826; Biochemical FRET Rango-importin beta, RanGTP-induced dissociation; Potency, µM (doses to about 46.1 µM), inactives show top-dose activity change, negative = inhibition; 340,000 tested, 0.071% active; AID 540253; calls by dose curve; also: % of control where 0% means no effect; nearly all actives have a fitted effect of over 45% in size
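Rango FRET biosensor (snurportin-1 IBB flanked by N-terminal EYFP and C-terminal CFP10) at 0.1 uM, with 0.25 uM importin beta in PBS, 1mM DTT, 0.02% Tween-20, 0.1% BSA. 0.6 uM Ran, 2mM GTP and 0.2 uM RCC1 were then added for 45 min at room temperature. Inhibition read as loss of FRET rise.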
The depositor's hits bear a star; ? = inconclusive; · = no result shown. Unless noted, calls follow the shape of the dose curve; as a rule, active = well fitted curve in the direction sought with a large enough effect; inconclusive = small, poorly fitted or top-dose-only effect, or another doubt; inactive = no such curve, though single readings can be large; an effect the other way counts as inactive or inconclusive. Potency is read from the fitted curve at half-maximal effect.

SMILES | Nrf2 block | Nrf2 ARE act | A549 tox | Rango complex inh | Rango release inh
O=C(CSC1=Nc2ccccc2N=C(c2ccc(F)cc2)C1)NCc1ccccc1 | · | 10% | 8% | · | ·
COc1ccc(NS(=O)(=O)c2ccc(C(=O)N3CCN(Cc4ccccc4)CC3)cc2)cc1 | 21µM* | 0% | -9% | 3% | 9%
COc1ccc(CCN2C(=O)CSC2=Nc2ccc(C(C)C)cc2)cc1OC | 16µM* | 3% | -21% | -2% | -8%
O=C(/C=C/c1ccccc1Cl)Nc1cccc(S(=O)(=O)NC2=NCCCCC2)c1 | 9.2µM* | 15% | ? | -3% | -11%
COc1ccc2ncnc(NCc3cccs3)c2c1-c1ccc2c(c1)OCO2 | ? | · | -19% | · | ·
COc1cccc(NC(=O)C2CCCN(c3ncnc4onc(-c5ccc(F)cc5)c34)C2)c1 (centres undefined) | -4% | 6% | 12% | · | ·
Cn1c(=O)c2c(nc(NCc3ccc4c(c3)OCO4)n2Cc2ccccc2)n(C)c1=O | · | 3% | ? | 3% | -6%
N=c1oc2ccccc2cc1C(=O)Nc1ccccc1 | ? | 18% | -13% | -4% | 1%
COc1cc2ncnc(NCc3ccc(C)cc3)c2cc1OC | -24% | 1% | 1% | 1% | 1%
CCOC(=O)c1ccc(Nc2ncnc3c2cnn3C)cc1 | -3% | 0% | -1% | 1% | -11%
CN(C(=O)c1cccc(NC(=O)Cc2ccc(NC(=O)C3CCCN(C(=O)CCc4ccccc4)C3)cc2)c1)C1CCC1 (centres undefined) | 16µM* | 4% | -13% | 0% | 1%
COc1ccc(C(NC(C)=O)c2cc(Cl)c3cccnc3c2O)cc1OC (centres undefined) | ? | 0% | -8% | 3% | -3%
COc1ccc2[nH]cc(CCNC(=O)c3cnn(-c4ccc(C)cc4)c3C3CCN(C(=O)OC(C)(C)C)CC3)c2c1 | 15µM* | -1% | -20% | · | ·
O=C(C[n+]1ccncc1)c1ccccc1 | -1% | 2% | 0% | 2% | -5%
C=CCOc1ccc(Br)cc1CNC(C)(C)C | 15% | 0% | 0% | -1% | -6%
CCC(=O)Nc1sc2c(c1C(=O)OC)CCN(Cc1ccccc1)C2 | -16% | 0% | -3% | ? | 41µM*
Cc1nn(-c2ccccc2)c(N2CCCC2)c1/C=N/NC(=O)c1cccc(S(=O)(=O)Nc2ccc(Cl)cc2)c1 | 5.8µM* | 0% | ? | ? | 16%
COc1ccc(NC(=O)C2CCN(c3nc(-c4ccc(OC)cc4)no3)CC2)cc1 | -8% | -2% | -1% | -3% | -10%
CS(=O)(=O)N(CC(=O)N1CCN(c2cccc(Cl)c2)CC1)C1CCCCC1 | -10% | 0% | -5% | 0% | 2%
CCOC(=O)c1c(C)oc2ccc(N(C(=O)c3ccncc3)S(=O)(=O)c3ccc(F)cc3)cc12 | ? | 0% | -13% | · | ·
COc1ccc(CCn2c(=S)[nH]c(=O)c3nccnc32)cc1OC | 18µM* | · | ? | · | ·
O=S(=O)(c1ccc2oc3ccccc3c2c1)N1CCCC1 | -16% | 0% | -1% | -3% | -7%
Cc1ccc(NC(=O)C2=C(c3ccccc3)S(=O)(=O)CCS2(=O)=O)cc1 | 21µM* | -2% | ? | 1% | 25%
Cc1sc2ncnc(NCC3CCCO3)c2c1C (centres undefined) | 21µM* | 0% | -12% | -1% | -1%
Cc1sc(NC(=O)c2ccco2)c(C(Nc2ccccn2)c2ccccc2)c1C (centres undefined) | 21µM* | 9% | -6% | -1% | -6%
SMILES | Nrf2 block | Nrf2 ARE act | A549 tox | Rango complex inh | Rango release inh
Cc1ccc(OCCCC(=O)NC2CCCCC2)cc1 | 17% | 0% | 17% | 1% | 16%
CCN(C(=O)COC(=O)c1ccc(N2C(=O)c3ccccc3C2=O)cc1)C1CCS(=O)(=O)C1 (centres undefined) | 9% | 0% | -2% | 0% | -9%
CCc1nnc(NC(=O)c2ccc(S(=O)(=O)N(CC)Cc3ccccc3)cc2)o1 | 21µM* | -1% | -13% | -3% | -10%
O=C(N/N=C(\c1ccccc1)c1ccccn1)c1ccccc1Cl | ? | ? | -29% | 7% | 1%
Cc1cc(C)cc(OCC(=O)NCC2(N(C)C)CCCCC2)c1 | 3% | 0% | 14% | · | ·
CC(=O)Nc1ccc(S(=O)(=O)NCC2CCC(C(=O)NCc3ccccc3Cl)CC2)cc1 (centres undefined) | · | 0% | 8% | · | ·
Cc1c(C(=O)N2CCC(C)CC2)oc2ccc(S(=O)(=O)N3CCC4(CC3)OCCO4)cc12 | 21µM* | 0% | 18% | -1% | 4%
O=C1CCCC1C(=O)Nc1ccc2ccccc2c1 (centres undefined) | -1% | 4% | -4% | -3% | 1%
CCN(Cc1ccccc1)C(=O)c1cccc(S(=O)(=O)N2CCN(c3ccc(F)cc3)CC2)c1 | 15µM* | 0% | -16% | 1% | 13%
O=C(COc1ccc2c(-c3ccccc3)cc(=O)oc2c1)Nc1ccc(CCO)cc1 | 10µM* | 3% | -9% | -4% | -21%
Cn1c(=O)n(Cc2ccccc2)c(=O)c2c1nc1n2CCCN1CCc1ccccc1 | 29µM* | 0% | -25% | -3% | 0%
Cc1cccc(NC(=O)COC(=O)c2ccccn2)c1 | 23% | 0% | 2% | -3% | 0%
Cc1c(C(=O)N2CCC(c3nc4ccccc4s3)CC2)oc2ccc(Cl)cc12 | -7% | 2% | 1% | · | ·
COc1ccc(-c2nc(NC(=O)C3CC(=O)N(Cc4ccco4)C3)sc2C)cc1 (centres undefined) | 23µM* | -1% | ? | -2% | -15%
COc1ccc(NC(=O)CS(=O)(=O)Cc2nc(-c3ccc(C)cc3)oc2C)cc1 | 0% | 0% | -1% | -4% | 40%
Cc1ccc(S(=O)(=O)N2CCOCC2)cc1NC(=O)COC(=O)Cc1ccc(Cl)cc1 | 9% | 0% | 10% | -3% | -5%
O=C(O)c1ccccc1Nc1ccc([N+](=O)[O-])c2nonc12 | -21% | 0% | 18µM* | 14% | -18%
O=C1NC(=O)C2(CCCCC2C2CCCCC2)N1 (centres undefined) | -10% | 0% | -14% | 2% | 5%
CCN(C[C@H]1N[C@@](Cc2ccccc2)(C(=O)OC)[C@H]2C(=O)N(Cc3ccccc3)C(=O)[C@@H]12)C(=O)Nc1ccc(C(F)(F)F)cc1 | ? | 0% | ? | ? | 5%
CCOC(=O)C1CCN(C(=O)c2ccc3nc(-c4ccc(OC)cc4)c(-c4ccc(OC)cc4)nc3c2)CC1 | 1% | 0% | 8% | ? | 16µM*
CC(C)Oc1ccc(CNS(=O)(=O)c2csc(C(N)=O)c2)cc1 | 15µM* | 0% | 3% | 4% | 25%
O=C(c1ccc2c(c1)OCO2)N1CCN(c2ccc(C(F)(F)F)cn2)CC1 | 12µM* | 5% | 0% | 0% | -14%
CCS(=O)(=O)c1ccc(N=Nc2ccc(O)c3ncccc23)c(OC)c1 | ? | 2% | 18µM* | -2% | -7%
CCOc1ccc(-n2c(-c3ccc(Cl)cc3)c[n+]3c2SCC3)cc1 | -14% | 0% | 3% | 0% | 5%
Cc1cccc(C)c1N/C=C/c1onc(C)c1[N+](=O)[O-] | -10% | 0% | 3% | ? | -19%
O=C(c1ccc2ncsc2c1)N1CCN(c2nc3ccccc3s2)CC1 | 18µM* | 2% | -19% | 0% | -4%
